According to the supplement of paper PMC10849652:
The full data set covers some 8,800 targets. This sample favours those with a hit. About 0.5% of all pairs of compound and target were hits. Unmarked numbers belong to inactive results.

How the values were obtained:
Experiment in all cases: log2 fold change, soluble protein after heating vs DMSO (PISA); higher = thermal stabilisation; K562 lysate, 10 uM; active = over 0.2 and 3.5 SD of the protein, either way, in both replicates (recomputed)
[1] = compound: CN1CC[C@H](c2c(O)cc(O)c3c(=O)cc(-c4ccccc4Cl)oc23)[C@H](O)C1 [alvocidib]
Method in brief: (§1)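 A 30 min treatment with 10 μM compound was applied to crude K562 extract at 1 mg/mL protein in PBS pH 7.4 with 1 mM MgCl2. Heating for 3 min spanned 48°C-58°C, after which aliquots were pooled, adjusted to 0.5% NP-40 at 4°C and spun at 21,000xg for 90 min. TMTpro 16plex LC-MS/MS of the supernatant, with channel sums equalised, gave values recorded as log-two fold change in thermal stability against solvent controls, from duplicates.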

[2] = compound: CN1CCc2c(c3ccccc3n2Cc2ccc(C(=O)NO)cc2)C1 [Tubastatin A]
Method in brief: as §1

[3] = compound: CNC(=O)C1=CC=CC=C1NC2=NC(=NC=C2Cl)NC3=C(C=C(C=C3)N4CCOCC4)OC
Method in brief: as §1

[4] = compound: CNC(=O)c1ccc(Nc2ncc(C(F)(F)F)c(NCc3nccnc3N(C)S(C)(=O)=O)n2)cc1 [defactinib]
Method in brief: as §1

[5] = compound: CNc1nc(-c2ccc3c(N)n[nH]c3c2)cc(N2C[C@@H](C(=O)NC3CCCCC3)CC[C@H]2C)n1
Method in brief: as §1

[6] = compound: COC(=O)N[C@@H](C)CNc1nccc(-c2cn(C(C)C)nc2-c2cc(Cl)cc(NS(C)(=O)=O)c2F)n1 [encorafenib]
Method in brief: as §1

[7] = compound: COC(=O)[C@H](CCSC)NC(=O)C1=C(C=C(C=C1)NC[C@H](CS)N)C2=CC=CC=C2
Method in brief: as §1

[8] = compound: COc1cc(Nc2ncc3c(n2)-c2ccc(Cl)cc2C(c2c(F)cccc2OC)=NC3)ccc1C(=O)O [alisertib]
Method in brief: as §1

[9] = compound: COc1cc2nc(-c3cc(F)ccc3O)nc(N[C@@H]3CNC[C@H]3C(C)(C)O)c2cc1OC
Method in brief: as §1

[10] = compound: COc1cc2ncnc(Nc3ccc(F)c(Cl)c3)c2cc1OCCCN1CCOCC1 [gefitinib]
Method in brief: as §1

[11] = compound: CS(=O)(=O)CCNCc1ccc(-c2ccc3ncnc(Nc4ccc(OCc5cccc(F)c5)c(Cl)c4)c3c2)o1 [lapatinib]
Method in brief: as §1

[12] = compound: CS(=O)(=O)N1CCN(Cc2cc3nc(-c4cccc5[nH]ncc45)nc(N4CCOCC4)c3s2)CC1 [pictilisib]
Method in brief: as §1

[13] = compound: C[C@@H](Oc1cc(-c2cnn(C3CCNCC3)c2)cnc1N)c1c(Cl)ccc(F)c1Cl [crizotinib]
Method in brief: as §1

[14] = compound: C[C@H](C1=CC=C(C=C1)C(=O)NC2=C3C=CNC3=NC=C2)N
Method in brief: as §1

[15] = compound: C[C@H](Nc1ncnc2nc[nH]c12)c1cc2cccc(Cl)c2c(=O)n1-c1ccccc1 [duvelisib]
Method in brief: as §1

[16] = compound: Cc1cc(Nc2cc(CN3CCOCC3)c3nc(C)c(Cc4ccc(Cl)cc4F)n3n2)n[nH]1 [gandotinib]
Method in brief: as §1

[17] = compound: Cc1cc(Nc2cc(N3CCN(C)CC3)nc(Sc3ccc(NC(=O)C4CC4)cc3)n2)n[nH]1 [tozasertib]
Method in brief: as §1

[18] = compound: Cc1ccc(-n2nc(C(C)(C)C)cc2NC(=O)Nc2ccc(OCCN3CCOCC3)c3ccccc23)cc1 [doramapimod]
Method in brief: as §1

[19] = compound: Cc1ccc(NC(=O)c2ccc(CN3CC[C@H](N(C)C)C3)c(C(F)(F)F)c2)cc1Nc1nccc(-c2cncnc2)n1 [bafetinib]
Method in brief: as §1

[20] = compound: Cc1cccc(CC(=O)N2CCc3c2ccc(-c2cn(C)c4ncnc(N)c24)c3F)n1
Method in brief: as §1

Chain of UniProt O43768 (O43768 whole entry, looked up): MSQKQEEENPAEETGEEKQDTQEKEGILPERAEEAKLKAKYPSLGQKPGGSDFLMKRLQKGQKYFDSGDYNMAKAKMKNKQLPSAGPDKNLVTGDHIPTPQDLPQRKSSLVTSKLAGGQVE
Chain of UniProt P06733 (P06733 whole entry, looked up): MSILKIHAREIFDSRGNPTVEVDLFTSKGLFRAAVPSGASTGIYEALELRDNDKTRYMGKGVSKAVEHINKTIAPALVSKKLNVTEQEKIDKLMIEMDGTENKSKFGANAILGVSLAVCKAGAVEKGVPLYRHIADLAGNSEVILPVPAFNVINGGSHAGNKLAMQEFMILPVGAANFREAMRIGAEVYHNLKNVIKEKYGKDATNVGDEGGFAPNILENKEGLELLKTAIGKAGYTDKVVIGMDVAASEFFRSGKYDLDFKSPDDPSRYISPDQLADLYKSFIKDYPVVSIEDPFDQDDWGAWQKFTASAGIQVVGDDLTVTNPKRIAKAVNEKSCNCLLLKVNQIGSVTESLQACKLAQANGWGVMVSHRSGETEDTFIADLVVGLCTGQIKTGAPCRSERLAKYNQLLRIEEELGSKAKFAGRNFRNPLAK
Chain of UniProt Q9Y285 (Q9Y285 whole entry, looked up): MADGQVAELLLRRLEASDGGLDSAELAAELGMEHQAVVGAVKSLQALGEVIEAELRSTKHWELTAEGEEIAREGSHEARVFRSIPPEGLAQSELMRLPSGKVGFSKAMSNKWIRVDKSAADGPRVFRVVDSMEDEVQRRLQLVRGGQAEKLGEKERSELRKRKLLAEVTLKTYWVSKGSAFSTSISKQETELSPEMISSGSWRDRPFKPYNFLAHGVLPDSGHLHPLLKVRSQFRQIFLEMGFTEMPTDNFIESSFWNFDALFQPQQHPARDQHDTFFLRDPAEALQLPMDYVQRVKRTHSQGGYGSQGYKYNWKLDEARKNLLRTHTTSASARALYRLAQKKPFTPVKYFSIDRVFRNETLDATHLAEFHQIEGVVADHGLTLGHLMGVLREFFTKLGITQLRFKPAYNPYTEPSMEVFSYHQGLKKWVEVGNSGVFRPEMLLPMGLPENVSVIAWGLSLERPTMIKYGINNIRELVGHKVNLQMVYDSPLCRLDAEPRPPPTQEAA
Chain of UniProt Q9UET6 (Q9UET6 whole entry, looked up): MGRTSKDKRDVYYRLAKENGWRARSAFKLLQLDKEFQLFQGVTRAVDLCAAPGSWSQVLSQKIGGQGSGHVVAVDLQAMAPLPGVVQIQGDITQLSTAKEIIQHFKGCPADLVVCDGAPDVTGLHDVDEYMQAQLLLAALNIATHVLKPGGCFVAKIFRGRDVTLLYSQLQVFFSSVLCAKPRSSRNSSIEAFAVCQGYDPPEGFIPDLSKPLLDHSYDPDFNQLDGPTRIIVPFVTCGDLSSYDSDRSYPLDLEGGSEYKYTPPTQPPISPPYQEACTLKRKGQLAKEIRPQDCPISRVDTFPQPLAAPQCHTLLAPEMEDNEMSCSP
Chain of UniProt Q13409 (Q13409 whole entry, looked up): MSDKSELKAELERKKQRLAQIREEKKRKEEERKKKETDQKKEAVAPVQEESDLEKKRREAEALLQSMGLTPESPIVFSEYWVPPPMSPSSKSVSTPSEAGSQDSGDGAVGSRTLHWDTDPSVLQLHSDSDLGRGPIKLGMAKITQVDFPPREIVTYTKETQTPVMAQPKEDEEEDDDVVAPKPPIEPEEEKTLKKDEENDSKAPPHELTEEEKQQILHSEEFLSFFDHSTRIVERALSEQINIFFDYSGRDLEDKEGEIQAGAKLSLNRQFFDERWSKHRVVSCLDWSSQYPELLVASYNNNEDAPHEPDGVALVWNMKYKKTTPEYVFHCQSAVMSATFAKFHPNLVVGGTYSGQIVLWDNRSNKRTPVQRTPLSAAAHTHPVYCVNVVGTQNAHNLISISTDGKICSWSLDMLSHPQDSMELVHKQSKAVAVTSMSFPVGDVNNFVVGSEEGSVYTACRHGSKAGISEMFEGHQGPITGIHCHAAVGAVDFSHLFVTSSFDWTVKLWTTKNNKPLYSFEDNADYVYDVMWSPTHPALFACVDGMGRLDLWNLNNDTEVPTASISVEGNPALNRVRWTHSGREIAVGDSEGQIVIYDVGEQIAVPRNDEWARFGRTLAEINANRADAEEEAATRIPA
Chain of UniProt O95466 (O95466 whole entry, looked up): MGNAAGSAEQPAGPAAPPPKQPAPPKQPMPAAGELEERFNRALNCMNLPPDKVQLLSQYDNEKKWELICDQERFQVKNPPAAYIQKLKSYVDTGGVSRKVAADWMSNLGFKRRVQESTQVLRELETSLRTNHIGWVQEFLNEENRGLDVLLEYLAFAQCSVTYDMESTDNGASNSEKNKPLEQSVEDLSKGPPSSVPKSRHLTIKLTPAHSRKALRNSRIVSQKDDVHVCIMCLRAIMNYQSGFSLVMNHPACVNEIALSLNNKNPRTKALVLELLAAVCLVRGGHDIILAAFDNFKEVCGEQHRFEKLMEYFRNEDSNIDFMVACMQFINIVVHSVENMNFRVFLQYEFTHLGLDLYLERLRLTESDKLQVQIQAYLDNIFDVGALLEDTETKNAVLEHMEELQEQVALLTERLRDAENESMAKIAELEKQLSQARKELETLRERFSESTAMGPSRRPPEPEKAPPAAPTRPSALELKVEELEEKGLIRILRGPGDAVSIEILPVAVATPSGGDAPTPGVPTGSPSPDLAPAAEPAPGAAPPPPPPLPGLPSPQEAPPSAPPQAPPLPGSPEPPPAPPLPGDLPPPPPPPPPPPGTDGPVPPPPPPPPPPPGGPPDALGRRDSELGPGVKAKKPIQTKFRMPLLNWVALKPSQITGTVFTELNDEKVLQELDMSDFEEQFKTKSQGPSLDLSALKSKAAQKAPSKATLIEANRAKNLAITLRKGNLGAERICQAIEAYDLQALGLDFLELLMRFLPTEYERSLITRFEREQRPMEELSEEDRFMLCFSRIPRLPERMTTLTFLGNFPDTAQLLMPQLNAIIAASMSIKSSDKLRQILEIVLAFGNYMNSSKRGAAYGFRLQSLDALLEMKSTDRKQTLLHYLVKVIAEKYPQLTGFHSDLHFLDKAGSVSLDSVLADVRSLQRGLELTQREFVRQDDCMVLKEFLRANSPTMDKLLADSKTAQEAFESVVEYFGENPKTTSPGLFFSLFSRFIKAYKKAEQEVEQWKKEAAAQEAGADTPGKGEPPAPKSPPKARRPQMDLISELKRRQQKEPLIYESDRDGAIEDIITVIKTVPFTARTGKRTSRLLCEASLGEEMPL
Chain of UniProt Q9NWS6 (Q9NWS6 whole entry, looked up): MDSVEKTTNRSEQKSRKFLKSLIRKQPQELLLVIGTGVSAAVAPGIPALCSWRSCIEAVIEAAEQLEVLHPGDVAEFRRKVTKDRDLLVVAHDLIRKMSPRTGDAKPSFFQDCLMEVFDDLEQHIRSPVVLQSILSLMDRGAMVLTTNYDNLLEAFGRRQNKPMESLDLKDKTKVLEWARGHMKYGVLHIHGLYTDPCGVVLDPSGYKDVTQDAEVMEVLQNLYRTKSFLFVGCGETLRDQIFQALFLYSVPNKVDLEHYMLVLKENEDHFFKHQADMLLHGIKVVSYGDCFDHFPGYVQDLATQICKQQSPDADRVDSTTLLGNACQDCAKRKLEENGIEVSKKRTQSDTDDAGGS
Chain of UniProt Q9H4H8 (Q9H4H8 whole entry, looked up): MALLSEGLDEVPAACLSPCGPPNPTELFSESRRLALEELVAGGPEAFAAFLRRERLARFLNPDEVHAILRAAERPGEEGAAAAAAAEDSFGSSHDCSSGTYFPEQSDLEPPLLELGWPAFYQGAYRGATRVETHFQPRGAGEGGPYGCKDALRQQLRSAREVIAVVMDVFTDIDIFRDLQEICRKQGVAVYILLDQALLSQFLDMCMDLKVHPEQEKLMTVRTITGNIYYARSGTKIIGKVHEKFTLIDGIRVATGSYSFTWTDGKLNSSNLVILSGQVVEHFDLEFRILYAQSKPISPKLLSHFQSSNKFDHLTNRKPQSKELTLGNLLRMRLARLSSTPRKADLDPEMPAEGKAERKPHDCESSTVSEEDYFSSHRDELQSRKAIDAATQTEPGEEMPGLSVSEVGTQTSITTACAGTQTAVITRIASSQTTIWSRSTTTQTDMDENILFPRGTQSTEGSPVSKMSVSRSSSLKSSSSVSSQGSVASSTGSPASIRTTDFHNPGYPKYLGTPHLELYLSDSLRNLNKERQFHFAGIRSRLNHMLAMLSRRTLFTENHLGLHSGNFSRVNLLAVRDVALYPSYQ
Chain of UniProt Q13347 (Q13347 whole entry, looked up): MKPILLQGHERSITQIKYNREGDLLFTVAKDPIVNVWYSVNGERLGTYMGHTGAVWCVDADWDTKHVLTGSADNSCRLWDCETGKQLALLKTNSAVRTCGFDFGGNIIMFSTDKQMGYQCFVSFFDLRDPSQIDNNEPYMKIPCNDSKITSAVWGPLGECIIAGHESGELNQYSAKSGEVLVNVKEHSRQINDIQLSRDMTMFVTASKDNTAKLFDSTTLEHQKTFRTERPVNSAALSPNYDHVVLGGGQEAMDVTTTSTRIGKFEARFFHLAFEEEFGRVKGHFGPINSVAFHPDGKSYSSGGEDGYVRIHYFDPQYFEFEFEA
Chain of UniProt Q15717 (Q15717 whole entry, looked up): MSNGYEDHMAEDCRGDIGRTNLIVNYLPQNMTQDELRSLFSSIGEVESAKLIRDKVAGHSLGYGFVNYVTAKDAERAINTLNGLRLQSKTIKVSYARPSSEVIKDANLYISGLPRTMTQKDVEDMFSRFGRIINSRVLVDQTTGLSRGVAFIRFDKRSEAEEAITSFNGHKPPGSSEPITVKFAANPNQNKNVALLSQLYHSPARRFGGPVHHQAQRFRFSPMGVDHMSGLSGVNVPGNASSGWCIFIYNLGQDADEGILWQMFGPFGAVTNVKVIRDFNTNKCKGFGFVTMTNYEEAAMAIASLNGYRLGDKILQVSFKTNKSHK

Row | Target | log2 fold change [1] | log2 fold change [2] | log2 fold change [3] | log2 fold change [4] | log2 fold change [5] | log2 fold change [6] | log2 fold change [7] | log2 fold change [8] | log2 fold change [9] | log2 fold change [10] | log2 fold change [11] | log2 fold change [12] | log2 fold change [13] | log2 fold change [14] | log2 fold change [15] | log2 fold change [16] | log2 fold change [17] | log2 fold change [18] | log2 fold change [19] | log2 fold change [20]
1 | EPB41, A0A2R8Y6D0 | -0.015 | -0.033 | 0.114 | 0.098 | -0.178 | 0.029 | 0.052 | 0.165 | -0.014 | 0.407 | 0.008 | -0.14 | -0.085 | -0.037 | -0.086 | 0.031 | 0.068 | -0.051 | -0.031 | -0.003
2 | FAM83D (UniProt Q9H4H8) | -0.009 | -0.044 | 0.005 | -0.007 | 0.022 | 0.026 | 0.017 | 0.015 | 0.062 | 0.009 | -0.01 | -0.024 | -0.026 | -0.021 | -0.002 | -0.018 | -0.038 | 0.009 | -0.116 | 0.031
3 | FMNL1 isoform 3 (UniProt O95466) | 0.011 | -0.053 | 0.015 | 0.021 | 0.015 | 0.093 | 0.018 | 0.029 | 0.044 | -0.061 | 0.058 | 0.005 | -0.013 | 0.044 | 0 | -0.056 | -0.051 | 0.048 | -0.055 | 0.042
4 | FTSJ1 (UniProt Q9UET6) | 0.003 | -0.038 | 0.049 | -0.021 | -0.016 | -0.025 | 0.089 | 0.004 | 0.005 | -0.001 | 0.01 | -0.002 | -0.051 | 0.051 | -0.009 | -0.088 | -0.064 | 0.03 | 0.041 | -0.052
5 | EPN2 (UniProt O95208) | -0.079 | -0.008 | 0.001 | 0.005 | 0.009 | 0.016 | -0.051 | 0.002 | 0.03 | -0.014 | -0.007 | -0.037 | -0.009 | -0.407 (active) | 0.055 | 0.165 | -0.036 | 0.065 | -0.027 | 0.093
6 | FARSA (UniProt Q9Y285) | -0.003 | -0.105 | 0.007 | 0.045 | 0.019 | -0.02 | 0.098 | 0.01 | 0.017 | -0.014 | -0.028 | 0.012 | -0.05 | -0.003 | 0.056 | 0.039 | -0.063 | 0 | -0.075 | -0.047
7 | DYNC1I2 isoform 5 (UniProt Q13409) | 0.002 | 0.007 | -0.021 | -0.011 | 0.012 | -0.007 | -0.012 | -0.011 | 0.004 | 0.006 | -0.003 | -0.017 | -0.003 | -0.004 | -0.002 | 0.009 | 0.012 | 0.006 | 0.03 | -0.003
8 | EIF3I (UniProt Q13347) | 0.034 | -0.126 | 0.01 | 0.002 | -0.043 | -0.018 | 0.156 | 0.003 | 0.009 | -0.03 | -0.009 | -0.015 | -0.004 | -0.003 | -0.009 | -0.022 | 0.008 | 0.029 | -0.052 | 0.01
9 | ELAVL1 isoform 2 (UniProt Q15717) | 0.013 | -0.187 | 0.05 | -0.005 | -0.011 | 0.018 | 0.166 | 0.019 | -0.002 | 0.048 | 0.031 | -0.002 | -0.037 | 0.055 | 0.001 | -0.067 | -0.047 | 0.007 | -0.004 | -0.026
10 | ENO1 isoform 2 (UniProt P06733) | -0.174 | 0.085 | -0.13 | -0.001 | 0.009 | 0.033 | -0.033 | 0.022 | -0.004 | -0.015 | 0.005 | -0.012 | -0.019 | -0.285 (active) | 0.049 | 0.153 | 0.026 | -0.019 | 0.07 | 0.222
11 | GAMT (UniProt Q14353) | 0.025 | -0.059 | 0.055 | 0.068 | 0.038 | -0.028 | 0.039 | 0.018 | -0.021 | -0.035 | 0.02 | -0.028 | 0 | 0.02 | 0.082 | 0.002 | -0.02 | 0.09 | 0.062 | -0.046
12 | FAM118A (UniProt Q9NWS6) | 0.006 | -0.153 | 0.077 | -0.007 | 0.002 | -0.017 | 0.002 | 0.008 | 0.03 | 0.003 | 0.02 | -0.006 | -0.054 | -0.09 | 0.019 | 0.002 | -0.016 | -0.013 | -0.059 | 0.118
13 | ENSA isoform 3 (UniProt O43768) | 0.015 | -0.038 | -0.012 | 0.03 | -0.027 | -0.024 | -0.053 | -0.014 | 0.001 | 0.001 | 0.021 | 0.02 | 0.058 | 0.103 | 0.049 | -0.042 | -0.027 | -0.068 | 0.058 | -0.103
14 | FADS1, A0A0A0MR51 | 0.03 | 0.1 | 0.158 | 0.084 | 0.011 | -0.055 | 0.03 | -0.008 | -0.067 | -0.001 | 0.203 | -0.087 | -0.003 | -0.024 | -0.029 | 0.559 (active) | 0.041 | 0.018 | 0.027 | 0.083
15 | EXOC4 (UniProt Q96A65) | 0.03 | -0.073 | -0.053 | 0.039 | -0.084 | 0.022 | 0.078 | 0.009 | 0.008 | -0.035 | -0.038 | 0.018 | -0.044 | 0.011 | 0.024 | -0.165 | -0.028 | -0.023 | -0.056 | 0.015
16 | FAU (UniProt E9PR30) | 0.073 | 0.02 | -0.087 | 0.003 | 0.013 | -0.04 | 0.013 | 0.035 | -0.016 | -0.044 | -0.018 | 0.02 | -0.055 | 0.293 (active) | 0.047 | -0.105 | -0.027 | 0.071 | -0.019 | -0.121
